TWEAK Fn14 block = inhibitors of TWEAK-Fn14 signaling, primary screen, luciferase reporter cells, uHTS | TWEAK-stimulated Fn14 reporter cells, luciferase luminescence, 8 h | inhibition, % at 10 µM | 360,000 compounds, 2% hits; in the data active means inhibition above about 50%
LGR2 inh = inhibitors of bursicon-induced LGR2 CRE-luciferase signal, primary screen, cell-based, HEK293, CRE-luciferase reporter, bursicon stimulation. Drosophila bursicon receptor LGR2 (rickets). bursicon-stimulated, 4 h. inhibition, % at 9.99 µM. 380,000 compounds, 0.35% hits. AID 720647, 2013;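 active means drop in luminescence signal, shown as inhibition above about 50% in the replicate tests, limit read from the data, passing the limit was not always enough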;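 further: agonist challenge used bursicon conditioned medium at about half maximal strength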
TROY signal inh = inhibitors of TROY-driven NF-kB signaling, primary screen, Q293 LMP1-TROYcd cells, NF-kB luciferase, uHTS | Q293 LMP1-TROYcd NF-kB luciferase reporter, 4 h | inhibition, % at 10 µM | 360,000 compounds, 0.98% hits;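 active means compounds whose plate-normalised and pattern-corrected inhibition of the luciferase reporter signal at the single screening dose is 50% or more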
HSP90 inh = HSP90 inhibitors, primary screen, cell lysate, luminescence; Heat shock protein HSP 90 (rabbit reticulocyte lysate; luciferase refolding); Rabbit reticulocyte lysate, luciferase refolding luminescence, 3 h; inhibition, % at 5.6 µM; 290,000 compounds, 0.91% hits; AID 1789, 2009;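 active means inhibition above the screen-wide mean plus 3 SD, computed separately per campaign, cut at about 16% in these data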;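 further: 0% = DMSO wells and 100% = 60 µM geldanamycin wells; inhibitors lower the luminescence because luciferase stays unfolded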
Starred values were filed as active, the others as inactive; nt = not tested or not shown. Only some compounds are listed: those with a hit (about 2.2% of all), similar ones and a draw of the others.

SMILES	TWEAK Fn14 block	LGR2 inh	TROY signal inh	HSP90 inh
C(=C\c1ccccc1)/CN1CCN(C(CCc2ccccc2)c2nnnn2-c2ccc3c(c2)OCCO3)CC1 (stereo not drawn)	20	13	15	nt
O=C(CSc1nc2c(cnn2-c2ccc(F)cc2)c(=O)[nH]1)N1N=C(c2cccs2)CC1c1ccc(F)cc1 (stereo not drawn)	57*	-1	50*	4
CCCc1c(O)c2ccccc2[nH]c1=O	80*	nt	nt	-1
CC(=O)c1c(C)[nH]c(C(=O)OCC(=O)Nc2ccc(Cl)c(S(=O)(=O)N(C)C)c2)c1C	54*	15	22	-2
Nc1nc(N)c2cc(Sc3ccc4ccccc4c3)ccc2n1	52*	19	84*	5
O=c1[nH]c(-c2ccccc2F)nc2c1sc(=S)n2Cc1ccccc1	61*	-10	58*	2
Cc1cc(/C=C2/NC(=O)N(c3ccccc3)C2=O)c(C)n1C(C)C	60*	-24	48	5
COc1ccc(NC(=O)N(C)C[C@@H]2Oc3c(NS(=O)(=O)c4ccc(F)cc4)cccc3C(=O)N([C@@H](C)CO)C[C@H]2C)cc1	nt	1	nt	nt
N#C[C@H]1[C@@H](c2ccccc2C2=CCCCC2)[C@@H](CO)N1C(=O)Nc1ccccc1F	nt	14	nt	nt
Cc1ccc(S(=O)(=O)NCCCNS(=O)(=O)c2ccc(C)cc2)cc1	15	-12	-15	nt
CO[C@@H]1CN(C)C(=O)c2cc(NC(C)=O)ccc2OC[C@H](C)NC[C@H]1C	nt	6	nt	nt
CCN(CC)S(=O)(=O)c1cccc(NC(=O)Nc2cccc(C(F)(F)F)c2)c1	78*	nt	56*	-3
CO[C@H]1CN(C)C(=O)c2cc(NC(=O)C3CCC3)ccc2OC[C@@H](C)N(C(=O)NC(C)C)C[C@H]1C	nt	2	nt	nt
O=C(O)c1cccc(COc2ccc(CO)cc2Cl)c1	71*	100*	-26	nt
O=C(O)c1ccc(N/N=C/c2ccnc3ccccc23)cc1	44	-21	-11	2
Oc1ccc(Cl)cc1CNCc1ccc(Cl)cc1	2	-2	-14	nt
Cc1cc(SCC(=O)Nc2ccccc2)n2ncc(-c3ccccc3)c2n1	32	-3	63*	-2
CO[C@@H]1CN(C)C(=O)c2cc(NC(=O)c3cnccn3)ccc2OC[C@H](C)N(CC2CC2)C[C@H]1C	nt	-3	nt	nt
CCCNC(=O)N[C@@H]1C=C[C@H](CC(=O)N2CCN(C)CC2)O[C@@H]1CO	nt	-14	nt	nt
O[C@@H]1[C@@H](O)C=C2CCN3Cc4cc5c(cc4[C@H]1C23)OCO5 (stereo partly drawn)	75*	88*	68*	nt
O=C(Cn1cc(/C=C\[N+](=O)[O-])c2ccccc21)Nc1ccccc1	-1	67*	6	5
CC(C)(C)OC(=O)NCCCCCNC(=O)c1nc[nH]c1C(=O)NCCCCCNC(=O)OC(C)(C)C	65*	102*	58*	nt
O=C(Nc1ccc(Cl)cn1)c1ccc2c(Cl)c3c(nc2c1)CCC3	51*	-18	60*	-3
COc1ccc(C(=O)N2N=C(c3ccc(NS(C)(=O)=O)cc3)CC2c2cccs2)cc1 (stereo not drawn)	22	-16	51*	5
Cc1nnc(SC(=O)N2c3ccccc3Sc3ccccc32)s1	90*	nt	49	8
C[C@@H]1CCCCO[C@@H](CN(C)Cc2ccncc2)[C@H](C)CN([C@@H](C)CO)C(=O)c2cc(NS(=O)(=O)c3cn(C)cn3)ccc2O1	nt	26	nt	nt
C[C@H](NC(=O)[C@@H]1[C@@H](CO)[C@@H]2Cn3c(cccc3=O)[C@@H]2N1Cc1ccncc1)c1ccccc1	nt	8	nt	nt
C[C@H]1CN([C@@H](C)CO)C(=O)Cc2cc(NC(=O)CCC(F)(F)F)ccc2O[C@H]1CN(C)Cc1ccc2c(c1)OCO2	nt	7	nt	nt
C=C1C(=O)[C@]23C[C@H]1CCC2[C@@]1(C)C(C[C@@H]3O)[C@](C)(C(=O)OC)CC[C@@H]1O (stereo partly drawn)	98*	69*	59*	nt
CC(=O)Nc1ccc(Nc2nc(-c3sc(C)nc3C)cs2)cc1	12	-12	13	-2
